Source: PubChem BioAssay AID652040 (Broad Institute, 2013)
Potency and affinity values are given separately. Calls of active or inactive are those of the source.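 The calls were made as follows: active = falling luciferase signal whose fitted half-maximal concentration is at most twice the top tested dose; inconclusive = flat inhibition between 30 and 70% or a poor curve fit; inactive = the rest.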

Test: off-target signal loss in HeLa-CEM21 co-culture – HeLa F-luc CTL cells, cherry-picked, counter-screen for HIV-1 Env fusion inhibitor project, dose response (AID 652040);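 also: more negative values mean stronger loss of luciferase signal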
Conditions: HeLa-F-luc CTL cells with CEM21, firefly luciferase counterscreen; series mostly up to 35 µM
With `CCC(=NCCc1c[nH]c2ccccc12)c1c(O)n(C)c(=O)n(C)c1=O` the outcome was “inactive”. For `CCC(=NCc1ccc(F)cc1)c1c(O)n(C)c(=O)n(C)c1=O`, the outcome was “inactive”. With `Cn1nc(-c2ccc(OCC(=O)N3CCN(Cc4ccccc4)CC3)cc2)c2ccccc2c1=O` the outcome was “inactive”.
